Reference: PubChem BioAssay (NCATS)
Results filed as inconclusive are left out. Entries that show only a call come without a potency. The source made the active and inactive calls. Unless noted, calls follow the shape of the dose curve; as a rule, active = well fitted curve in the direction sought with a large enough effect; inconclusive = small, poorly fitted or top-dose-only effect, or another doubt; inactive = no such curve, though single readings can be large; an effect the other way counts as inactive or inconclusive.

Tests used:
[1] = target: Mitogen-activated protein kinase 10 (Mus musculus) (UniProt Q61831); assay: JNK3 AlphaScreen Assay (AID 530; active = well fitted curve in either direction with a large enough effect, not every such curve was filed as active;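 also: kinase came from lysate of stimulated human HepG2 cells; signal reports phosphorylation of biotinylated GST-cJun 1-79 at Ser73 with 10 µM ATP; series mostly up to about 57 µM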)
Method in brief: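 Room-temperature AlphaScreen kinase assay; pre-activated HepG2 lysate as JNK3 source, biotin-GST-cJun(1-79) substrate, 10 uM ATP, compound 15 min preincubation.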

[2] = target: Cytochrome P450 3A4 (Homo sapiens) (UniProt P08684); assay: qHTS Assay for Inhibitors and Substrates of Cytochrome P450 3A4 (AID 884); also: potency is read from the fitted curve at half-maximal effect; nearly all actives have a fitted effect of over 50% in size
Sequence of Cytochrome P450 3A4 (Homo sapiens) (P08684 whole entry, looked up): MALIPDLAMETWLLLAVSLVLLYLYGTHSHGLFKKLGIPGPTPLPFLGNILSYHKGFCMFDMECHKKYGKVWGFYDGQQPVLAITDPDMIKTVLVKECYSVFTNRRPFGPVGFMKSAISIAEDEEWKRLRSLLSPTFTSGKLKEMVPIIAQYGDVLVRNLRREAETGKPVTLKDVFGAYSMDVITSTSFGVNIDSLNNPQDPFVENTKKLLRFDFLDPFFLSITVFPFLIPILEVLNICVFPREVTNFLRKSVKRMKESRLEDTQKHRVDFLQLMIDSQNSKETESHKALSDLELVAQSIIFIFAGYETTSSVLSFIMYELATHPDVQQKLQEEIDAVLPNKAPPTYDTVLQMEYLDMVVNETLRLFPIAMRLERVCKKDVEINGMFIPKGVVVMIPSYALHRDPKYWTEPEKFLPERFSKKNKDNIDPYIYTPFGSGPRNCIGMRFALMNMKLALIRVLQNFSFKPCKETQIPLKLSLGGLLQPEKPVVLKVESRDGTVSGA
Method in brief: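 20 nM human CYP3A4 with 25 uM Luciferin-PPXE (at KM) in 200 mM KPO4, preincubated 10 min with compound; NADPH regeneration started a 60 min RT reaction. Luciferin detected by luminescence, normalized to 57 uM ketoconazole as full inhibition.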

[3] = target: Cytochrome P450 3A4 (Homo sapiens) (UniProt P08684); assay: qHTS Assay for Activators of Cytochrome P450 3A4 (AID 885); also: nearly all actives have a fitted effect of over 65% in size
Method in brief: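 Human CYP3A4 (20 nM) with Luciferin-PPXE at 25 uM (its KM) in 200 mM KPO4; 10 min compound preincubation, then NADPH regeneration and 60 min reaction at RT. Luciferin read by luminescence; normalized to 57 uM ketoconazole full inhibition.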

[4] = target: Calcium and integrin-binding protein 1 (Homo sapiens) (UniProt Q99828); assay: Primary qHTS for Identification of Calcium Integrin Binding Protein 1 (CIB1) Competitor (AID 1508620);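 also: GST tagged CIB1 binding a fluorescein labelled alphaIIb integrin peptide tracer; top concentration of the series differs between compounds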
Sequence of Calcium and integrin-binding protein 1 (Homo sapiens) (Q99828 whole entry, looked up): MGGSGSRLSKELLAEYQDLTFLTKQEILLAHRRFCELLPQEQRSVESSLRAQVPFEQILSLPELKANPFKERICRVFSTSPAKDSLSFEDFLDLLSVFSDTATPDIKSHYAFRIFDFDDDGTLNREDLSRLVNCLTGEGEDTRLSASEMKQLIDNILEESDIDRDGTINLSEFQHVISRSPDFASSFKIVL
Method in brief: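 CIB1-GST (1 uM final) and compound incubated 15 min at room temperature before adding FITC-alphaIIb peptide tracer (100 nM final). Competition for binding read by fluorescence polarization (ex 480, em 540) after another 15 min at room temperature.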

[5] = qHTS for Inhibitors of Ubiquitin-specific Protease USP2a Using CHOP2 as the Reporter: K633 Counterscreen (AID 652168); also: series mostly up to about 57 µM
Method in brief: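 Cell-free interference counterscreen without USP2a: compounds pinned into enzyme-free buffer (20 mM Tris pH 8, 2 mM beta-mercaptoethanol, 0.05% Chaps), then DiUb K48-4IQF substrate added (100 nM stock); fluorescence read kinetically, Ex 525/Em 598.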

[6] = qHTS for Inhibitors of Ubiquitin-specific Protease USP2a Using CHOP2 as the Reporter: Cytotox Assay (AID 652170); also: series mostly up to about 46 µM; nearly all actives have a fitted effect of over 70% in size
Method in brief: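 HCT116 human colon cancer cells, 600 per well in DMEM with 10% FBS, exposed to compounds for 72 hr at 37 deg C. ATP measured by CellTiter-Glo luminescence, normalized to DMSO cells and no-cell background.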

[7] = target: Ubiquitin carboxyl-terminal hydrolase 2 (Homo sapiens) (UniProt O75604); assay: qHTS for Inhibitors of Ubiquitin-specific Protease USP2a Using CHOP2 as the Reporter: K484 Substrate (AID 652173);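 also: cleavage of internally quenched K48 di-ubiquitin substrate measured as rising fluorescence over time; nearly all actives have a fitted effect of over 70% in size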
Sequence of Ubiquitin carboxyl-terminal hydrolase 2 (Homo sapiens) (O75604 whole entry, looked up): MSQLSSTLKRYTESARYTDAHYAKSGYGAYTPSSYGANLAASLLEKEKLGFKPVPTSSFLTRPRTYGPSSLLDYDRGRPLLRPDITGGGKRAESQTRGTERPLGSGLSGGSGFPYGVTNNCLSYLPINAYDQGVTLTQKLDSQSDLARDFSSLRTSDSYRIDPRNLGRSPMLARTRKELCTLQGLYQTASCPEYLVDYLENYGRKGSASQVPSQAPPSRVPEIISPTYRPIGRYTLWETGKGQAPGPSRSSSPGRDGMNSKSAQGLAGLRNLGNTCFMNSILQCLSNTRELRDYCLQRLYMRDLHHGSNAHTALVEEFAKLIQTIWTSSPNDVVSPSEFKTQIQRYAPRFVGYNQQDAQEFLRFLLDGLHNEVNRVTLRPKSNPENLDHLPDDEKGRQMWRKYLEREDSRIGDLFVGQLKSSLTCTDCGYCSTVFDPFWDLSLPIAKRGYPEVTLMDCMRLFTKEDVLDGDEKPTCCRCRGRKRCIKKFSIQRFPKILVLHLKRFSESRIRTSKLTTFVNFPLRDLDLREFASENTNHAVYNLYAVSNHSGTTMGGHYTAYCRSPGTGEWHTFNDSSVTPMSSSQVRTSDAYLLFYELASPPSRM
Method in brief: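 USP2 (dispensed at 5 nM) was pinned with compounds, then DiUb K48 internally quenched fluorescent substrate (dispensed at 100 nM) was added. The buffer was 20 mM Tris pH 8, 2 mM beta-mercaptoethanol and 0.05% CHAPS. Cleavage was read kinetically as rising fluorescence, Ex 525/Em 598.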

CCCn1c(-c2ccc(F)cc2)nc2c(NCCCCN3CCCC3)nc(C)nc21
outcome [1]: inactive
Potency [2]: 15.8 µM (active)
Potency [3]: inactive
Potency [4]: inactive

CCCCNc1nc(C)nc2c1nc(-c1ccccc1)n2CC1CCN(C)CC1
outcome [1]: inactive
Potency [3]: inactive
Potency [4]: inactive

Cc1nc(NC2CCCCC2)c2nc(-c3ccccc3)n(CCN(C)C)c2n1
outcome [1]: inactive
Potency [3]: inactive
Potency [4]: inactive

CCN(CC)CCCC(C)n1c(-c2ccccc2)nc2c(NCCOC)nc(C)nc21 (configuration not stated)
outcome [1]: inactive
Potency [3]: inactive
Potency [4]: inactive

CCN(CC)CCCC(C)n1c(-c2ccccc2)nc2c(N3CCOCC3)nc(C)nc21 (configuration not stated)
outcome [1]: inactive
Potency [3]: inactive
Potency [4]: inactive

CCN(CC)CCCn1c(-c2ccccc2)nc2c(N(CCOC)CCOC)nc(C)nc21
outcome [1]: inactive
Potency [3]: inactive
Potency [4]: inactive

CCCn1c(-c2ccc(F)cc2)nc2c(NC3CC4CCC(C3)N4C)nc(C)nc21 (configuration not stated)
outcome [1]: inactive
Potency [3]: inactive
Potency [4]: inactive

CCCn1c(-c2ccc(F)cc2)nc2c(NC3CCN(Cc4ccccc4)C3)nc(C)nc21 (configuration not stated)
outcome [1]: inactive
Potency [2]: 15.8 µM (active)
Potency [3]: inactive
Potency [4]: inactive

COCCNc1nc(C)nc2c1nc(-c1ccccc1)n2CCN1CCCC1
outcome [1]: inactive
Potency [3]: inactive
Potency [4]: inactive

CCCn1c(-c2ccc(F)cc2)nc2c(NCCCN(CCO)CCO)nc(C)nc21
outcome [1]: inactive
Potency [3]: inactive
Potency [4]: inactive

CCCn1c(-c2ccc(F)cc2)nc2c(NCC3CCN(C)CC3)nc(C)nc21
outcome [1]: inactive
Potency [3]: inactive
Potency [4]: inactive

Cc1nc(NC2CCCCC2)c2nc(-c3ccccc3)n(CCN3CCCC3)c2n1
outcome [1]: inactive
Potency [3]: inactive
Potency [4]: inactive

CCCn1c(-c2ccc(F)cc2)nc2c(NCC3CCCN3CC)nc(C)nc21 (configuration not stated)
outcome [1]: inactive
Potency [3]: inactive
Potency [4]: inactive

Cc1nc(Nc2ccccc2)c2nc(-c3ccccc3)n(CCCN3CCCCC3C)c2n1 (configuration not stated)
outcome [1]: inactive
Potency [3]: inactive
Potency [4]: inactive

CCCn1c(-c2ccc(F)cc2)nc2c(N3CCN(Cc4nc(OC)cc(OC)n4)CC3)nc(C)nc21
outcome [1]: inactive
Potency [2]: 3.98 µM (active)
Potency [3]: inactive
Potency [4]: inactive

CCCn1c(-c2ccc(F)cc2)nc2c(NCCN3CCCCC3)nc(C)nc21
outcome [1]: inactive
Potency [3]: inactive
Potency [4]: inactive

CCN(CC)CCn1c(-c2ccccc2)nc2c(NC3CCCCC3)nc(C)nc21
outcome [1]: inactive
Potency [3]: inactive
Potency [4]: inactive

CCCn1c(C)nc2c(NC(C)CCCN(CC)CC)nc(C)nc21 (configuration not stated)
outcome [1]: inactive
Potency [3]: inactive
Potency [4]: inactive

CCCn1c(C)nc2c(NCc3ccccc3)nc(C)nc21
outcome [1]: inactive
Potency [3]: inactive
Potency [4]: inactive

CCCCNc1nc(C)nc2c1nc(-c1ccccc1)n2CCN(C)C
outcome [1]: inactive
Potency [3]: inactive
Potency [4]: inactive

COCCN(CCOC)c1nc(C)nc2c1nc(-c1ccccc1)n2CCN1CCCC1
outcome [1]: inactive
Potency [3]: inactive
Potency [4]: inactive

CCN(CC)CCCn1c(-c2ccccc2)nc2c(NCc3ccccc3)nc(C)nc21
outcome [1]: inactive
Potency [3]: inactive
Potency [4]: inactive

CCCn1c(C)nc2c(NCCN3CCOCC3)nc(C)nc21
outcome [1]: inactive
Potency [3]: inactive
Potency [4]: inactive

COCCN(CCOC)c1nc(C)nc2c1nc(-c1ccccc1)n2CC1CCN(C)CC1
outcome [1]: inactive
Potency [3]: inactive
Potency [4]: inactive

CCN(CC)CCn1c(-c2ccccc2)nc2c(NCCOC)nc(C)nc21
outcome [1]: inactive
Potency [3]: inactive
Potency [4]: inactive

CCCn1c(-c2ccc(F)cc2)nc2c(NCCN(CC)CC)nc(C)nc21
outcome [1]: inactive
Potency [3]: inactive
Potency [4]: inactive

CCCn1c(C)nc2c(NCCCCN(CC)CC)nc(C)nc21
outcome [1]: inactive
Potency [3]: inactive
Potency [4]: inactive

CCCCNc1nc(C)nc2c1nc(-c1ccccc1)n2CCCN(C)C
outcome [1]: inactive
Potency [3]: inactive
Potency [4]: inactive

CCN1CCCC1Cn1c(-c2ccccc2)nc2c(N3CCOCC3)nc(C)nc21 (configuration not stated)
outcome [1]: inactive
Potency [3]: inactive
Potency [4]: inactive

CCCn1c(-c2ccc(F)cc2)nc2c(N3CCN(C)CC3)nc(C)nc21
outcome [1]: inactive
Potency [3]: inactive
Potency [4]: inactive

CCCn1c(C)nc2c(NC3CCCCC3)nc(C)nc21
outcome [1]: inactive
Potency [3]: inactive
Potency [4]: inactive

Cc1ccc([S+](=O)([O-])n2cc(-c3ccc(-c4ccccc4)cc3)c3ccccc32)cc1
outcome [5]: inactive
Potency [6]: inactive
Potency [7]: inactive
Potency [4]: inactive

CCCCCN1CCC(C(=O)Nc2ccc([S+](=O)([O-])Nc3nccs3)cc2)CC1
outcome [5]: inactive
Potency [6]: inactive
Potency [7]: inactive
Potency [4]: inactive

Cc1nc(N2CCOCC2)c2nc(-c3ccccc3)n(CC(C)(C)CN(C)C)c2n1
outcome [1]: inactive
Potency [3]: inactive
Potency [4]: inactive
